Measurements published in the supplement of paper PMC12350171.
Structures can show the parent of a compound that is named as a salt.

What follows are compounds tested on Haemophilus parainfluenzae (assay: growth AUC normalised to DMSO control (fraction of control); higher = less growth inhibition, active = hit call of the paper). Conditions: 20 µM;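 active = AUC significantly below DMSO controls by Student t-fit with adjusted P under 0.01; inactive = not significantly reduced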.
How it was run: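 For the AUC endpoint, growth curves were integrated by the trapezoidal rule up to the exponential-to-stationary transition and normalised to DMSO controls on the same plate. The curves came from OD578 readings taken hourly for 24 h, in three biological replicates. Pathogens had been passaged anaerobically twice and inoculated at an OD578 of 0.01 into pre-reduced mGAM plates carrying 20 μM compound and 1% DMSO, sealed with breathable membranes. Medium for Haemophilus parainfluenzae also contained hemin and NAD.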

| Compound | growth AUC normalised to DMSO control |
| --- | --- |
| CCN(CC)CCOCCOC(=O)C1(c2ccccc2)CCCC1 [Carbetapentane citrate] | 1 (inactive) |
| CCOc1ccc(Cc2nccc3cc(OCC)c(OCC)cc23)cc1OCC [Ethaverine hydrochloride] | 1.02 (inactive) |
| CN[C@@H]1[C@@H](O)[C@@H](O[C@@H]2[C@@H](O)[C@H](O[C@H]3OC(CN)=CC[C@H]3N)[C@@H](N)C[C@H]2N)OC[C@]1(C)O [Sisomicin sulfate] | 0.864 (inactive) |
| Cc1ncc(CO)c(CO)c1O [Pyridoxine hydrochloride] | 0.958 (inactive) |
| O=c1[nH]c(=O)n([C@H]2C[C@H](O)[C@@H](CO)O2)cc1C(F)(F)F [Trifluridine] | 1.08 (inactive) |
| O=C(O)c1cn(-c2ccc(F)cc2)c2cc(N3CCNCC3)c(F)cc2c1=O [Sarafloxacin] | 0.0521 (active) |
| N[C@@H](Cc1cc(I)c(Oc2cc(I)c(O)c(I)c2)c(I)c1)C(=O)O [(L) Thyroxine] | 0.96 (inactive) |
| CC(=O)CC(c1ccccc1)c1c(O)c2ccccc2oc1=O (centres undefined) [Warfarin] | 1.02 (inactive) |
| Nc1ccn([C@@H]2CS[C@H](CO)O2)c(=O)n1 [Lamivudine] | 0.999 (inactive) |
